In the library only some 1.5% were active in any assay of this set; here they are far more common.
E coli Lon inh – inhibitors of E. coli Lon protease, primary screen, biochemical, fluorescence polarization; purified E. coli Lon protease; AID 602123, 2011; 360,000 tested, 0.42% active; inhibition, % at 7.94 µM; P0A9M0; in the data active = inhibition above about 13%, passing the limit was not always enough;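 also: 0% = enzyme with probe and DMSO and 100% = no enzyme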
GLD-1 RNA inh – GLD-1/TGE RNA complex disruptors, primary screen, biochemical, fluorescence polarization; purified GLD-1 + fluorescein TGE RNA; Female germline-specific tumor suppressor gld-1 (Caenorhabditis elegans), Q17339; 320,000 tested, 0.44% active; inhibition, % at 5.96 µM;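 active = percent inhibition above a per-plate cutoff, the plate mean of test compounds plus 3 SD, cut at about 30% in these data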;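 also: 0% = DMSO wells with GLD-1 and probe and 100% = wells lacking GLD-1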
Bcl-xL primary – inhibitors of human Bcl-xL, primary screen, biochemical, fluorescence polarization, HTS; Bcl-2-like protein 1 (Homo sapiens), Q07817; GST-Bcl-xL / FITC-Bim BH3 peptide fluorescence polarization; inhibition, % at 10.9 µM; 320,000 tested, 0.7% active; AID 2129, 2009;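 active = inhibition above the mean of all tested compounds plus 3 SD, cutoff set per campaign, cut at about 30% in these data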;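 also: 0% = DMSO wells and 100% = unlabeled Bim-BH3 peptide competitor; inhibitors lower millipolarization by displacing the labeled peptide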
MEX-5 binding – MEX-5 zinc finger RNA-binding disruptors – biochemical, C. elegans, fluorescence polarization, MLPCN library, primary screen. 300,000 tested, 0.38% active. activity score (negative = inhibition of binding), % at 10 µM. MEX-5/FITC-TCR2 RNA binding; stronger effect = lower value;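 active = inhibition past about -25% in most replicates, and total fluorescence under double the plate's negative control median, limit read from the data; inconclusive = replicates evenly split on the limit, or fluorescence at least double controls; inactive = too little inhibition in most replicates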;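 also: 0% = DMSO and -100% = 5 µM competing unlabeled TCR2 RNA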
Target sequence (Q9XUB2 whole entry, looked up): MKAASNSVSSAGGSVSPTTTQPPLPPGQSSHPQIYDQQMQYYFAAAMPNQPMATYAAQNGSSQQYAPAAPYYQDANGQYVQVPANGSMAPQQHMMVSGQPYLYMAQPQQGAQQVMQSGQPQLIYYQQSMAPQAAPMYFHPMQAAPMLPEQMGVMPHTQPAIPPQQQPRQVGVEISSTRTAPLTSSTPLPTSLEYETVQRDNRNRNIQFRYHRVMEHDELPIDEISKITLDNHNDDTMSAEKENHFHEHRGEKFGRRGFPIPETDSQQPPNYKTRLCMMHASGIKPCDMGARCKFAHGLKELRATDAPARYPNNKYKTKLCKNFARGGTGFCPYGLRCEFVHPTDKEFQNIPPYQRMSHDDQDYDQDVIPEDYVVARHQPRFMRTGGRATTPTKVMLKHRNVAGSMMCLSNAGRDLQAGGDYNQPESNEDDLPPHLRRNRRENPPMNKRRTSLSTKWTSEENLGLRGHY
EBV gp42 block – Epstein-Barr virus gp42 inhibitors, primary screen, biochemical, uHTS, fluorescence polarization; Glycoprotein 42 (Epstein-Barr virus (strain AG876)), Q1HVG2; Fluorescence polarization binding assay, mP read-out; inhibition, % (tested at 21.74 µM); 220,000 tested, 0.42% active; in the data active = inhibition above about 50%
MCL1-BIM inh – inhibitors of MCL1 binding to BIM-BH3, primary screen, biochemical, fluorescence polarization. Induced myeloid leukemia cell differentiation protein Mcl-1 (Homo sapiens), Q07820. GST-MCL1 / FITC-Bim-BH3 fluorescence polarization. inhibition, % at 10.9 µM. 320,000 tested, 0.68% active;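 active = inhibition above the mean inhibition of all tested compounds plus 3 SD, set per campaign, cut at about 40% in these data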;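 also: 0% = DMSO wells and 100% = unlabeled Bim-BH3 peptide control; higher means more loss of mP so more displacement of Bim peptide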
An asterisk follows results filed as active; ? = inconclusive; / = no result given.

SMILES	E coli Lon inh	GLD-1 RNA inh	Bcl-xL primary	MEX-5 binding	EBV gp42 block	MCL1-BIM inh
Cc1ccc(CSC2=Nc3ccccc3C3=NC(CCC(=O)NCc4ccco4)C(=O)N23)cc1 (stereo unspecified)	-5.0	4.8	4.3	3.3	-2.7	4.2
O=C(O)c1ccc(S(=O)(=O)/N=C2\C=C(Nc3ccccc3F)C(=O)c3ccccc32)cc1	4.3	8.6	23.9	-42.2*	/	28.9
COc1cccc(C(=O)NCC2CCN(c3ccc(S(=O)(=O)N4CCOCC4)cc3)CC2)c1	-0.1	-6.7	-0.1	-30.1*	-14.9	-0.9
O=C(CN1C(=O)C2C3C=CC(C3)C2C1=O)NCc1ccccc1 (stereo unspecified)	3.6	2.2	1.1	-1.4	-23.0	6.5
CCOc1ccc(-n2c(Cc3cc(=O)[nH]c(=O)[nH]3)nnc2SCC)cc1	5.5	13.4	-1.6	-9.7	-7.8	-7.5
C/C(N)=C(/C#N)C(=O)CSc1nnc(Nc2ccccc2)s1	-4.7	-3.5	-10.2	-0.8	124.3*	-6.7
O=C(CCN1C(=O)COc2ccccc21)NCc1ccco1	-9.2	2.8	9.7	-2.1	53.0*	6.2
Cc1c(CN2CCCCC2)c(O)n(CCCO)c(=O)c1C#N	-2.0	27.1	35.3*	-45.7*	-4.0	34.6
COc1ccc(-n2c(C)cc(/C=C3/SC(=S)N(C)C3=O)c2C)cc1	-11.7	-7.8	-0.4	-5.4	60.8*	-7.0
COc1ccc(-c2csc(NC(=O)CSc3nc(C)cs3)n2)cc1	1.9	2.7	5.3	1.1	-2.1	4.8
O=C(CN1C(=O)COc2ccccc21)Nc1ccccc1F	2.5	6.5	6.9	0.2	/	6.2
N#CC(C#N)=Cc1ccc(-c2ccc(S(=O)(=O)N=C(N)N)cc2)o1	-14.3	-4.7	4.5	-37.9*	10.4	12.2
Nc1cccc2c1C(=O)N(CCOc1ccccc1F)C2=O	15.1	29.6	35.2*	-11.8	/	37.0
O=C(NCC1CCN(c2ccc(S(=O)(=O)N3CCOCC3)cc2)CC1)c1cccc(Cl)c1	-8.3	1.4	1.9	2.7	-23.0	7.2
OCCNc1nnc(-c2ccccc2)c(-c2ccccc2)n1	-3.7	2.3	-1.1	-1.6	/	-3.3
O=c1c(O)c(-c2cccs2)oc2ccc(Cl)cc12	-69.5	57.1*	46.0*	-4.9	29.8	41.7*
COc1ccc(OC)c(/C=C2\SC(=S)N(Cc3cccnc3)C2=O)c1	-42.3	-16.1	-22.6	-7.7	142.4*	-45.8
CN(C)CCNc1oc(COc2ccc(Cl)cc2Cl)nc1C#N	13.2	26.3	34.2*	-2.1	11.5	42.2*
Cc1cc(O)c(C(C)C)cc1N=Cc1ccccc1[N+](=O)[O-]	5.9	/	/	/	/	/
S=C(Nc1ccc(N2CCOCC2)cc1)Nc1ccc2snnc2c1	4.4	7.4	6.9	-0.9	-4.2	2.5
CCN1C(=C(C#N)C#N)C=Cc2cc(C)ccc21	-2.3	40.9*	24.8	-0.5	33.8	18.2
Oc1[nH]c2ccccc2c1N=Nc1ccccc1	-0.5	70.3*	40.7*	-41.8*	101.5*	20.6
CCNC(=O)c1c(N)sc2c1CCCCC2	/	23.8	38.7*	-7.2	5.2	38.5
CC(C)OC(=O)c1sc2nc(-c3ccccc3)ccc2c1N	-7.7	2.6	4.8	-1.7	-17.9	5.6
N#CC1C=Cc2c(ccc3ccccc23)N1C(=O)c1ccccc1 (stereo unspecified)	-7.0	/	/	/	/	/
COc1ccc(C(=O)c2sc3nc(-c4ccccc4)ccc3c2N)cc1	-113.3	-42.9	52.3*	-2.6	3.4	39.9*
CC1=C(C#N)C(=O)NC(=O)/C1=C/c1ccc(-c2ccc(S(N)(=O)=O)cc2)o1	-26.3	5.6	18.0	-33.2*	-1.9	18.6

Source: PubChem
